Compound activity deposited in PubChem BioAssay by several laboratories.
ssDAF-12 act – activates DAF-12 receptor from parasite S. stercoralis; activation, % at 6.8 µM; hit rate 1% among 370,000; AID 652126; HEK293 ssDAF-12/GRIP1 lit1-tk-luc reporter, luminescence; % of 3 µM dafachronic acid response;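 active = activation above the mean over all tested compounds plus 3 SD, cut at about 0.9% in these data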;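 also: 0% = DMSO-only wells and 100% = 3 µM delta7-dafachronic acid wells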
hcDAF-12 act – activates DAF-12 receptor from parasite H. contortus; hit rate 1.4% among 370,000; activation, % at 6.8 µM; HEK293 hcDAF-12 lit1-tk-luc reporter, luminescence; 0% DMSO, 100% Δ7-dafachronic acid;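 active = activation above the mean of all tested compounds plus 3 SD, cut at about 5.5% in these data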;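 also: 100% = response to 3 µM Δ7-dafachronic acid high control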
PolyA inhibitor – inhibitors of polyadenylation in S. cerevisiae; S. cerevisiae SKY197-pL101 polyadenylation reporter, beta-gal luminescence; efflux-impaired pdr1/pdr3 knockout yeast; score 100 = 6 SD above DMSO; activity score, % at 12 µM; hit rate 0.02% among 300,000;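 active = lowest replicate activity score at least 50, where 100 means six control SD above control mean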;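 also: yeast exposed to compound for 9 h at 30 °C; higher score means more reporter readthrough which indicates perturbed polyadenylation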
hgDAF-12 ag – activates the H. glycines DAF-12 receptor ligand-binding domain | HEK293 GAL4-hgDAF12 UAS-luciferase reporter, agonist luminescence; normalized to butyrate control | activation, % at 6.8 µM | hit rate 1.8% among 370,000;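 active = activation above a cutoff set at the mean of all screened compounds plus 3 SD, cut at about 10% in these data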;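 also: 0% = DMSO wells and 100% = sodium butyrate wells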
DAX1 inh-1 – NR0B1 (DAX1) inhibition. HEK293 Gal4-DAX1 luciferase reporter, luminescence. AID 504766. P51843. inhibition, % at 6.75 µM. hit rate 0.99% among 340,000;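 active = inhibition above the mean over all tested compounds plus 3 SD, cut at about 4.2% in these data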;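 also: 0% = DAX1-transfected cells with DMSO and 100% = empty-vector control cells with DMSO; inhibition shows as a rise in luminescence from relieved DAX1 repression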
Target sequence (P51843 207-470 limits assumed): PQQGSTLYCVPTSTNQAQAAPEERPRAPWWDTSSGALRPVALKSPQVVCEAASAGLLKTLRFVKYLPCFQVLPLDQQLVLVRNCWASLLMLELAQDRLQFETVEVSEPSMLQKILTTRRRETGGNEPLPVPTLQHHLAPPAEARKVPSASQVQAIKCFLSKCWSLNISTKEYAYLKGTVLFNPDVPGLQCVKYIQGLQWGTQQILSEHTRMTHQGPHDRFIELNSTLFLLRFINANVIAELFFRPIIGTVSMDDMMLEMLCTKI
DAX1 inh-2 – inhibitors of DAX1 repression of SF-1 activated StAR promoter. HEK293T StAR-luciferase reporter, SF-1/DAX-1 repression relief. hit rate 1.1% among 370,000. inhibition, % at 6.8 µM;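 active = inhibition above the mean over all tested compounds plus 3 SD, cut at about 3.6% in these data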;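 also: 0% = DAX-1 cells with DMSO and 100% = cells lacking DAX-1 with DMSO; higher inhibition means more luminescence from relief of DAX-1 repression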
LXRb hcDAF ctr – counter-screen for hcDAF-12 agonists: agonists of human LXR-beta; shares compounds with hcDAF-12 act; HEK293 Gal4-LXR tk-luc reporter, luminescence, 24 h; normalized: DMSO 0%, positive control 100%; activation, % at 6.8 µM; 3,400 tested, under 10 active; AID 743027;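 active = mean percent activation of the reporter above a cutoff set as the average over tested compounds plus their standard deviation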
hcDAF12 ag – hcDAF-12 agonism, confirmation assay; shares compounds with hcDAF-12 act; HEK293 hcDAF-12 lit1-tk-luc reporter, luminescence; % of Δ7-dafachronic acid response; activation, % at 6.8 µM; hit rate 61% among 3,400;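 active = mean activation across triplicate tests above the threshold derived from the earlier primary screen, cut at about 5.5% in these data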;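 also: 0% = DMSO only wells and 100% = 3 µM Δ7-dafachronic acid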
hgDAF12 conf – confirmation of H. glycines DAF-12 agonists | shares compounds with hgDAF-12 ag | activation, % at 6.8 µM | HEK293 GAL4-hgDAF12 luciferase reporter, agonist mode; percent of butyrate response | hit rate 80% among 3,300;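 active = mean activation over triplicate wells above the hit cutoff derived from the earlier primary screen, cut at about 11% in these data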;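 also: 0% = DMSO low control and 100% = 2 mM sodium butyrate high control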
LXRb DAF12 ctr – counter-screen for DAF-12 agonists: agonists of human LXR-beta | shares compounds with hgDAF-12 ag | HEK293 Gal4-LXR luciferase reporter, 24 h | activation, % at 6.8 µM | 3,300 tested, under 10 active | AID 743051;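 active = mean activation of the triplicate above a set limit carried over from the primary screen, none filed active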
* marks the source's active call; other numbers are inactive results; . = no result given. Compounds with a hit are over-represented: about 4.1% of the library has one in this group of screens.

SMILES	ssDAF-12 act	hcDAF-12 act	PolyA inhibitor	hgDAF-12 ag	DAX1 inh-1	DAX1 inh-2	LXRb hcDAF ctr	hcDAF12 ag	hgDAF12 conf	LXRb DAF12 ctr
Cn1c(O)c(N=NC(=O)c2ccco2)c2ccccc21	1.3*	12*	-7	19*	1	4.2*	1	14*	22*	1
CN1CCN(c2ccc(NC(=O)c3cccs3)cc2)CC1	0	4	-5	15*	5.7*	4.3*	.	.	12*	1
CC(C)c1ccc(NC(=O)COc2ccc(F)cc2C(=O)c2cnn(-c3ccccc3)c2)cc1	2.2*	12*	11	18*	1	4.1*	1	14*	17*	0
CCCC[C@H]1C2CC(OC(=O)Nc3ccc(F)cc3)C(C2)[C@H]2CCCCN21 (some centres undefined)	0	-1	.	0	.	-1	.	.	.	.
O=C(NCCCn1ccnc1)c1cc(-c2cccs2)on1	0	7.6*	10	53*	4	-1	0	4	51*	0
COc1ccc(CNc2nc3ccccc3n2C)c(O)c1	0	4	14	17*	4	4.5*	.	.	21*	1
Clc1ccc2nc(-c3ccc4c(c3)OCO4)cn2c1	-1	7.5*	-1	5	-1	3.7*	1	7.1*	.	.
CCOC(=O)CNC(=O)C(Cc1ccc2c(c1)OCO2)NC(C)=O (centres undefined)	0	-3	.	1	.	0	.	.	.	.
O=C(N/N=C/c1ccc(Br)s1)c1ccccn1	1	8.2*	14	14*	2	4.5*	1	4	14*	1
Clc1ccc(/C=N/Nc2ncnc3ccccc23)cc1Cl	1.1*	10*	-14	16*	12*	3	1	7.0*	20*	1
O=C1CSC(c2cccs2)N1c1ccccc1 (centres undefined)	-1	1	13	-1	0	0	.	.	.	.
O=C(COC(=O)c1ccc(O)cc1)Nc1ccc(N2CCCCC2)cc1	-1	-1	-4	6	0	1	.	.	.	.
COc1ccc(-c2cc3nc(C)n(N)c(=O)c3s2)cc1	-3	-4	-22	-9	-9	-1	.	.	.	.
COc1cccc(CNC(=O)[C@H]2CCCN2C(=O)[C@H]2CCCN2C(=O)c2c(F)cccc2F)c1	0	1	.	0	.	0	.	.	.	.
Cc1cc(C)n(/N=C/c2c[nH]c3ccccc23)c(=O)c1C#N	-1	-1	1	1	0	0	.	.	.	.
O=C(Nc1nc2ccccc2[nH]1)c1ccccc1	1.4*	13*	8	14*	-1	2	1	14*	14*	1
Cc1cc2cc3c(cc2nc1SCC(=O)N1CCOCC1)OCO3	0	0	-4	2	1	0	.	.	.	.
O=C(Nc1ccc2c(c1)OCO2)c1ccccc1	0	9.3*	6	16*	1	2	1	4	18*	1
C=CCN=C1NC(c2ccc(C(F)(F)F)cc2)C(C(=O)OC)=C(C)N1C (centres undefined)	-1	-1	.	2	.	-1	.	.	.	.
CC(C)Cc1cc(C(=O)Nc2cccc(O)c2)no1	0	8.4*	-19	18*	-5	4	1	6.5*	19*	1
CCS(=O)(=O)Nc1ccc2c(c1)C(=O)N(C)[C@@H]1CC[C@H](CC(=O)N[C@@H]3CCN(Cc4ccccc4)C3)O[C@H]1CO2	-1	-2	.	-2	.	0	.	.	.	.
c1ccc(Nc2scc(-c3ccccc3)[n+]2Cc2ccco2)cc1	0	7.3*	9	14*	5.1*	3	1	4	16*	1
O=C(NCc1cccs1)C1C2C=CC3(CN(Cc4ccccc4)C(=O)C13)O2 (centres undefined)	-1	1	.	-1	.	0	.	.	.	.
O=C(CSc1ncccc1-c1nc2ccccc2[nH]1)NCc1ccco1	0	2	15	1	-1	0	.	.	.	.
COc1ccc(-c2nc3c4ccccc4ccn3c2C=O)cc1	0	3	4	4	0	0	.	.	.	.
SMILES	ssDAF-12 act	hcDAF-12 act	PolyA inhibitor	hgDAF-12 ag	DAX1 inh-1	DAX1 inh-2	LXRb hcDAF ctr	hcDAF12 ag	hgDAF12 conf	LXRb DAF12 ctr
COc1ccc2nc(NC(=O)c3ccccc3F)sc2c1	0	6.9*	-14	16*	2	3	2	6.2*	21*	1
Cc1cccc(C(=O)n2c(=S)nc3cc(C)ccn32)c1	1	6.6*	0	16*	4.6*	3.7*	1	6.6*	13*	1
COC(CNC(=O)[C@H](Cc1ccccc1)NC1(C(=O)NC2CCCCC2)CCCC1)OC	-1	-1	.	-1	.	.	.	.	.	.
Cc1ccc(-c2nc(-c3nccc4ccccc34)oc2-c2ccccc2)cc1	1	7.7*	4	17*	4	3	1	9.5*	16*	1
Cc1ccccc1-c1noc(-c2ccccc2C(=O)O)n1	-1	0	-1	-2	2	1	.	.	.	.
Cc1ccc(NC(=O)c2[nH]cnc2C(=O)NN)cc1	-1	0	10	13*	1	1	.	.	2	0
O=C(OCCc1cc2ccccc2c(=O)o1)c1cccc(Br)c1	-1	-1	.	-2	1	0	.	.	.	.
COc1ccc(C(=O)N=c2nc3ccccn3s2)cc1	1.3*	14*	-1	17*	-1	3	1	6.0*	11*	1
c1cc(-c2nnc3n2N=C(c2ccc4c(c2)OCO4)CS3)ccn1	-2	-3	.	3	.	-3	.	.	.	.
CCN(CC)S(=O)(=O)c1ccc(C(=O)OCC(=O)Nc2ccc(-c3nc4ccc(C)cc4s3)cc2)cc1	0	7.6*	-4	14*	0	4.0*	2	8.9*	23*	1
O=C(Cn1cnc2ccccc2c1=O)N1CCN(Cc2ccc(F)cc2)CC1	-1	0	.	-1	.	-1	.	.	.	.
CCOc1ccc(C(=O)Nc2ccc(S(=O)(=O)Nc3nccc(C)n3)cc2)cc1OCC	-1	-1	15	1	-1	0	.	.	.	.
Cc1ccc(C(=O)Nc2ncc(C)s2)s1	0	6.8*	8	17*	-2	2	2	6.3*	18*	1
CCCn1c(=O)c2c(nc(Br)n2CCC)n(C)c1=O	-1	0	-1	-2	-1	0	.	.	.	.
